Bioassay records: PubChem, National Center for Advancing Translational Sciences (NCATS)
HT1080-NT tox: qHTS for induction of synthetic lethality in tumor cells producing 2HG: qHTS for the HT-1080-NT fibrosarcoma cell line | AID 686970, 2013 | Potency, µM (series often up to 46.1 µM), for the others: at the top dose activity, negative = less viability, hits mostly cytotoxic | HT-1080-NT fibrosarcoma viability, CellTiter-Glo ATP luminescence, 48 h | hit rate 1.6% among 360,000;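 further: NT is the 2HG producing partner of a matched IDH1 knockdown line; potency means the concentration at half of the fitted maximal effect; 0% = DMSO-treated cells and -100% = media-only wells without cells; nearly all actives have a fitted effect of over 55% in size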
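Fibrosarcoma NT cells, 750 per well in 5% FBS RPMI, were exposed to compound for 48 hours. Viability: CellTiter-Glo luminescence.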
IL-1B inflam inh: qHTS for Inhibitors of Inflammasome Signaling: IL-1-beta AlphaLISA Primary Screen; THP-1 LPS/ATP IL-1B secretion, AlphaLISA, 16 h; stronger effect = lower value; activity change, % at 57.5 µM; hit rate 4.7% among 360,000; AID 743279, 2014; in the data active means activity change below about -50%; inconclusive means mostly about -30% to -49%
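THP-1 cells pretreated 1 hr with compounds (up to 57.5 uM final), then stimulated with LPS (250 ng/mL final) plus ATP (1.25 mM final); secreted IL-1B measured by AlphaLISA after 16 hr, decreased signal indicating inhibition.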
DT40 TDP1 CPT: qHTS for Inhibitors of human tyrosyl-DNA phosphodiesterase 1 (TDP1): qHTS in cells in presence of CPT. chicken DT40 Tdp1-/-;hTDP1 cells + 20 nM CPT, ATP luminescence, 48 h. Potency, µM (doses to about 46.2 µM), inactives show top-dose activity change, negative = growth inhibition, actives largely listed as inhibitors. hit rate 12% among 420,000. AID 686979, 2013; further: potency means the concentration at half of the fitted maximal effect; nearly all actives have a fitted effect of over 55% in size
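Cell growth measured by CellTiter-Glo luminescence after a minimum 48 h, 37 C compound exposure with 20 nM CPT in Tdp1-knockout DT40 cells stably expressing hTDP1, seeded 400/well; qHTS titration format.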
ALOX12 inh: Primary qHTS assay for inhibitors of human arachidonate 12S-lipoxygenase (ALOX12): Round 2; Polyunsaturated fatty acid lipoxygenase ALOX12 (Homo sapiens), P18054; purified 12hLO, xylenol orange hydroperoxide absorbance; Potency, µM (highest dose often 108 µM), for inactives: at the top dose activity change, negative = inhibition, actives largely listed as inhibitors; hit rate 1.1% among 580,000; further: potency means the concentration at half of the fitted maximal effect
Target sequence (P18054 whole entry, looked up): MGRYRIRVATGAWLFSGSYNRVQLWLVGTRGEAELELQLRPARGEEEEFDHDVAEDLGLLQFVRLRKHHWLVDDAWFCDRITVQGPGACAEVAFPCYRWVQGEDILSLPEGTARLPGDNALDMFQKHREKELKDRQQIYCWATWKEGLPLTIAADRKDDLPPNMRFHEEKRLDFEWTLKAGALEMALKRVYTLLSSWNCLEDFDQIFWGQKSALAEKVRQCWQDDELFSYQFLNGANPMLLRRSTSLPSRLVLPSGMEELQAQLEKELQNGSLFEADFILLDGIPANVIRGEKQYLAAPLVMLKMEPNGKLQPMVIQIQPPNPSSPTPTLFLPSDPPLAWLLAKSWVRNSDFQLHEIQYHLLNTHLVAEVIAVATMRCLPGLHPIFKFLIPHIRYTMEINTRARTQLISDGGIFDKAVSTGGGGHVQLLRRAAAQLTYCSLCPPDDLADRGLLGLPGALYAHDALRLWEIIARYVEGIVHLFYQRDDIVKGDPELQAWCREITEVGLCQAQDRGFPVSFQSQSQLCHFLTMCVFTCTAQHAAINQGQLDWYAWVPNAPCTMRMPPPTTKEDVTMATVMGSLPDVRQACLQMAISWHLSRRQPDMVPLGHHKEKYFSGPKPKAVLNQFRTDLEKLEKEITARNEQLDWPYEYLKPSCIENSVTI
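Hydroperoxide product was detected by ferrous iron/xylenol orange as the 573 to 405 nm absorbance ratio. Arachidonic acid at 40 uM (final) was turned over for 30 min at room temperature by 150 nM human 12hLO, pH 7.0 Hepes buffer, after 15 min compound preincubation.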
DT40 TDP1 no CPT: qHTS for Inhibitors of human tyrosyl-DNA phosphodiesterase 1 (TDP1): qHTS in cells in absence of CPT; hit rate 15% among 420,000; DT40 Tdp1-/- hTDP1 cells, no CPT, ATP luminescence, 48 h; Potency, µM (highest dose often 46.2 µM), without a hit: at the top dose activity change, negative = growth inhibition, hits mostly inhibitors; further: potency means the concentration at half of the fitted maximal effect; nearly all actives have a fitted effect of over 55% in size
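Readout: luminescence from CellTiter-Glo after 30 min in the dark at RT. Cells: DT40 Tdp1-/- with stable hTDP1, 400/well. Exposure: compounds alone, ≥48 hr, 37 °C.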
HT1080 IDH1KD tx: qHTS for induction of synthetic lethality in tumor cells producing 2HG: qHTS for the HT-1080-IDH1KD cell line | HT-1080 IDH1 knockdown viability, ATP luminescence, 48 h | hit rate 2% among 360,000 | Potency, µM (series often up to 46.1 µM), for inactives: at the top dose activity, negative = toxicity, usual class: cytotoxic;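 further: potency means the concentration at half of the fitted maximal effect; 0% = DMSO wells and -100% = cell-free medium wells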
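% activity derives from luminescence (CellTiter-Glo), normalised to DMSO and no-cell wells. HT-1080-IDH1KD cells, 750/well, had 48 h compound exposure at 37 °C.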
* marks the source's active call; other numbers are inactive results; u = inconclusive; x = no result shown; ! = not active in a repeat; [ ] = another dose, or the depositor's remark. The full list was thinned out, with hits kept by preference. Unless noted, the call rests on the fitted dose curve; in most records, active means well fitted curve in the direction sought with a large enough effect; inconclusive means small, poorly fitted or top-dose-only effect, or another doubt; inactive means no such curve, though single readings can be large; an effect the other way counts as inactive or inconclusive. Unless noted, on the % scale 0 is the no-effect control and ±100 the full control effect.

SMILES	HT1080-NT tox	IL-1B inflam inh	DT40 TDP1 CPT	ALOX12 inh	DT40 TDP1 no CPT	HT1080 IDH1KD tx
O=C(O)CCCC(=O)N[C@H]1CO[C@H]2[C@@H]1OC[C@@H]2Nc1nccc(-c2cccc(F)c2)n1	x	x	x	39%[176 µM]	x	x
Cc1ccc(CC(=O)NC(C)C2CCCO2)cc1 (configuration not stated)	x	x	x	-1%	x	x
COc1cccc(C(C)(O)c2nc(-c3cnc4ccccc4c3)cs2)c1 (configuration not stated)	-20%	23	16µM*	0%	18µM*	u
Cn1c(Cc2cccs2)nnc1SCC(=O)N1CCN(c2ncccn2)CC1	x	x	x	-10%	x	x
CCc1ccccc1Nc1ncnc2ccccc12	-11%	31	u	-22%	u	-1%
Cc1ccc(S(=O)(=O)N2CCCC(CCC(=O)NCCCc3ccccc3)C2)cc1 (configuration not stated)	x	x	x	-6%	x	x
O=c1[nH]nc(Cc2ccc(Cl)cc2Cl)c2ccccc12	-5%	-10	-28%	16%	-61%	-11%
O=C(c1cccnc1)N1C[C@@H]2OCC(=O)N(Cc3ccncc3)[C@@H]2C1	x	x	x	6%[176 µM]	x	x
CC1=C(c2ccc(F)cc2)S(=O)(=O)N=C1N1CCC(C(=O)NCCc2ccco2)CC1	x	x	-6%	u	-22%	x
COc1ccc2cc(C(=O)C3CCCN(C(=O)c4cccnc4)C3)ccc2c1 (configuration not stated)	2%	-30	u	-1%	u	3%
Cc1cccc(CNc2cc(-c3ccoc3)ncn2)c1	x	x	u	18µM*	u	x
CSc1ccc(CN2CCC2(C)C(=O)NCc2cccc(C(F)(F)F)c2)cc1 (configuration not stated)	u	-18	u	-1%	u	u
Cc1ccc(-c2n[nH]c(=O)c3ccccc23)cc1NC(=O)N[C@@H](C)C(=O)O	x	x	x	2%	x	x
COc1ccc(S(=O)(=O)N2CCCCCC2)cc1C(=O)N1CCN(c2ccccc2C)CC1	-2%	-1	u	-12%	21µM*	-15%
CN(C)S(=O)(=O)c1cccc(NC(=O)C2CCCN(C(=O)c3ccc(Cl)cc3)C2)c1 (configuration not stated)	5%	35	u	-9%	15µM*	4%
c1cnn2c(-c3ccc4c(c3)CCO4)cnc2c1	1%	-1	10µM*	-11%	9.2µM*	4%
O=C(CCc1cn(Cc2ccccc2Cl)c2ccccc12)NC1CCCCC1	x	x	u	-15%	16µM*	x
O=C(Nc1cc(C(F)(F)F)ccc1Cl)C(Sc1nnc(-c2cccs2)o1)c1ccccc1 (configuration not stated)	-11%	0	-3%	-15%	-1%	-21%
O=C(CSc1nc2cc([N+](=O)[O-])ccc2n1-c1ccccc1)NCc1ccc2c(c1)OCO2	-3%	7	15µM*	-25%	23µM*	-3%
CN(CCc1ccccc1)C(=O)c1ccc(NC(=O)Cc2ccc(NC(=O)C3CCCN(C(=O)C4CCC4)C3)cc2)cc1 (configuration not stated)	-8%	-4	13µM*	0%	13µM*	-24%
CC(c1nn[nH]n1)n1ccnc1-c1cn(C2CCNCC2)nn1 (configuration not stated)	x	x	x	52%	x	x
O=C(CC(Nc1ccc(Cl)cc1)C(=O)O)c1ccccc1 (configuration not stated)	2%	-7	21µM*	u	-26%	-19%
CCSc1nnc(NC(=O)c2nc(S(=O)(=O)Cc3ccc(F)cc3)ncc2Cl)s1	u	-103*	13µM*	-6%	10µM*	u
Cc1ccc(NC(=O)CSc2nc(-c3ccc(C(C)(C)C)cc3)nc3cc(=O)[nH]n23)cc1C	x	x	u	-6%	u	x
Cn1cnc(S(=O)(=O)N2CCCN(C(=O)c3ccco3)CCNC(=O)CC2c2ccccc2)c1 (configuration not stated)	x	x	x	53%	x	x
SMILES	HT1080-NT tox	IL-1B inflam inh	DT40 TDP1 CPT	ALOX12 inh	DT40 TDP1 no CPT	HT1080 IDH1KD tx
CCN(CC)c1ccc(-c2n[nH]c(=S)n2-c2ccccc2)cc1	u	23	18µM*	u	23µM*	21µM*
O=c1cc2nc(-c3cccs3)nc(SCCOc3ccc(Cl)cc3)n2[nH]1	x	x	u	-22%	u	x
CC(C)c1nc2sc3c(=O)[nH]cnc3c2c2c1CCC2	-13%	37	17%	-7%	-30%	20%
COc1cccc2c1OCC(C(=O)N1C[C@@H]3[C@H](C1)[C@H]1CC[C@@H]3O1)C2 (some centres not stated)	x	x	x	8%	x	x
Cc1ccc(N2CCN(S(=O)(=O)c3nnc(NC(=O)c4cccc(F)c4)s3)CC2)cc1	x	x	18µM*	-23%	15µM*	x
CC(=O)c1ccc(OCC(C)Oc2ccc(C#N)cc2)cc1 (configuration not stated)	0%	5	u	0%	23µM*	-12%
COc1ccc(-c2noc(COc3ccccc3OC)n2)cc1OC	1%	-29	16µM*	19%	u	-4%
CN(C)/C=N/NC(=O)c1ccccc1	2%	12	-4%	8%	19%	u
COc1ccc(-c2noc(CN(C(C)C)S(=O)(=O)c3ccc(Br)cc3)n2)cc1	x	x	u	-31%	23µM*	x
O=C(c1ccc(F)cc1)C(CN1CCOCC1)c1ccccc1 (configuration not stated)	-9%	-64*	1.8µM*	-21%	1.3µM*	5.2µM*
CC(C)c1ccc(OCC(O)CN2CCN(c3ccccc3)CC2)cc1 (configuration not stated)	u	-74*	u	u	u	16µM*
COC1=CC(=O)c2nc(Cl)ccc2C1=O	3.7µM*	-111*	0.58µM*	u	1µM*	2.9µM*
c1ccc(-n2nnnc2Oc2cccc3cccnc23)cc1	7.9µM*	3	-15%	18%	-6%	u
O=C(Nc1ccc(F)c(Cl)c1)C1CCN(S(=O)(=O)c2ccc3c(c2)CCCN3C(=O)C2CCC2)CC1	x	x	9.2µM*	u	12µM*	x
CC1CCCN(S(=O)(=O)c2ccc(NC(=O)CN3CCN(C)CC3)cc2)C1 (configuration not stated)	9%	4	u	u	-3%	8%
COc1cccc(C(=O)Oc2ccc3ccccc3c2)c1	x	x	x	5%	x	x
